# Only some compounds are listed: those with a hit (about 1.6% of all), similar ones and a draw of the others.
# KCNQ2 block: inhibitors of rat KCNQ2 potassium channel; CHO-K1 KCNQ2, FluxOR thallium flux, 20 min; active compounds read low; B-score at 10 µM; hit rate 1.1% among 310,000; AID 2156;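 active means fluorescence ratio B-score at most minus 3 library SDs, with starting brightness B-score within 2 library SDs, cut at about -5.5 in these data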
# KCNQ2 enhance: potentiators of rat KCNQ2 potassium channel | CHO-K1 KCNQ2, FluxOR thallium flux fluorescence; active compounds read high | B-score at 10 µM | hit rate 0.54% among 310,000 | AID 2239;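 active means fluorescence ratio B-score at least 3 SD of library B-scores, with initial fluorescence B-score within 3 of them, cut at about 5.3 in these data; same plate scores as AID 2156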;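 further: B-score of peak minus minimum over baseline fluorescence ratio after K+ and Tl+ stimulus; positive B-score means potentiation of KCNQ2 with more thallium influx and brighter signal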
# A number is an active result; 0 = inactive; - = no result shown.
SMILES,KCNQ2 block,KCNQ2 enhance
COc1ccc(S(=O)(=O)N(CC(=O)NCc2ccccn2)Cc2ccccc2)cc1,0,-
Cc1cc(C)c(S(=O)(=O)C(C)C)c(=O)[nH]1,0,0
C(=N\NC(=Nc1ccccc1)c1ccccn1)/c1ccccn1,0,-
Cc1ccc(C(=O)C[n+]2cc(Br)cc(Br)c2)cc1[N+](=O)[O-],0,0
CNC(=O)c1sccc1SCc1ccc(Cl)cc1Cl,0,-
CC(C(=O)Nc1ccccc1Oc1ccccc1)c1ccccc1 (centres undefined),0,8.9
Cn1nc(-c2ccccc2)c(C#N)c1Sc1cccc(Cl)c1,-8.14,0
CN(C(=O)CO/N=C/c1ccc(OC(F)F)cc1)C1CCS(=O)(=O)C1 (centres undefined),0,0
O=C(CCC1CCCC1)NCCCNC(=O)CCC1CCCC1,0,0
Cn1c(CSc2ncccn2)nnc1SCC(=O)N1CCCC1,-6.3,0
CCOC(=O)CN(C(=O)CSc1nnc(-c2ccc(OC)c(OC)c2)o1)c1ccc(F)cc1,-6.6,0
O=C(CCc1cn(Cc2ccc(F)cc2)c2ccccc12)N1CCOCC1,0,-
O=C(/C=C/c1cn(-c2ccccc2)nc1-c1cccc(Cl)c1)N1CCN(c2ccccn2)CC1,-5.7,0
COc1ccc(Br)cc1S(=O)(=O)N1CCCc2ccccc21,0,-
CC(C)(C)C(=O)Nc1ccccc1C(=O)NCc1cccnc1,0,0
Cc1cc(C)n2nc(C(=O)OCC(=O)NNC(=O)c3ccc(Cl)cc3)nc2n1,0,-
CCOC(=O)COc1c(OC)cc(Cl)cc1C1Nc2ccccc2C(=O)N1c1ccccc1 (centres undefined),-5.6,0
CCCCN(C)C(=S)Nc1ccsc1C(=O)OC,0,-
O=C(CCC(=O)N(CC(=O)NC1CCCCC1)Cc1cccs1)Nc1nccs1,0,0
N=c1c2c(-c3ccccc3)c(-c3ccccc3)oc2ncn1CCN1CCOCC1,0,-
CCC(C)(C)NC(=O)C1CCCN(S(=O)(=O)c2ccc3c(c2)CC(C)N3C(=O)C2CC2)C1 (centres undefined),0,-
O=C(NNC(=O)c1c(O)c2ccccc2[nH]c1=O)c1ccccc1Br,0,-
Cc1ccc(Cl)cc1N1CCN(C(=O)C2(S(=O)(=O)c3ccc(Cl)cc3)CC2)CC1,-6.2,0
NC(=NC(=O)c1ccccc1)N1N=CCC1c1ccccc1 (centres undefined),0,0
COc1ccccc1CNC(=O)Cc1c[nH]c2ccccc12,0,-
SMILES,KCNQ2 block,KCNQ2 enhance
C/C(=C\c1ccccc1)C(=O)N1CCN(c2cccc(C(F)(F)F)c2)CC1,-6.2,0
O=C(NCc1ccc2c(c1)OCO2)C(=O)Nc1cc2c3c(c1)CC(=O)N3CCC2,0,-
O=C(c1cnc(N2CCN(c3ccccn3)CC2)c2ccccc12)N1CCN(c2cccc(Cl)c2)CC1,-7.9,0
COc1ccc(C(=O)CCN2CCN(c3ccccc3F)CC2)cc1,0,-
CC(C)NC(=O)Cn1cc(C(=O)C(=O)N2CCOCC2)c2ccccc21,0,0
CC(=O)N1CC2(NC(=O)c3ccccc3N2)c2ccccc21 (centres undefined),0,-
COc1ccc(S(=O)(=O)N2CC(C)N(C(=O)N(C)C)C2C)cc1 (centres undefined),0,0
CC(c1ccccc1C(O)c1ccccc1)N(C)C (centres undefined),0,0
CC(=O)Oc1ccc(C(=O)Nc2ccc(S(=O)(=O)N3CCOCC3)cc2)cc1,0,-
C=CCn1c(SCc2cc(=O)n3ccsc3n2)nc2sc(C)c(C)c2c1=O,-9,0
CCCCN(C)CC(O)Cn1cc(/C=C/C(=O)c2ccc(OCC)cc2)c2ccccc21 (centres undefined),-6.7,0
CC(NC(=O)Cc1cccs1)C(c1cccs1)N1CCN(c2ccccc2)CC1 (centres undefined),0,8.25
Cc1ccccc1CNC(=O)C1CCC(=O)N(Cc2cccc(F)c2)C1 (centres undefined),-6.3,0
COC(=O)CSc1nc2c(c(-c3ccc(O)cc3)c1C#N)CCCC2,0,-
CCOC(=O)C1CCN(C(=O)c2ccc(OCC(=O)Nc3cccc(C(F)(F)F)c3)cc2)CC1,-6.5,0
COc1cc(C(=O)NNC(=S)Nc2ccc(S(N)(=O)=O)cc2)cc(OC)c1OC,-6.1,0
CCCC(C1=C(O)CC(C)(C)CC1=O)C1C(=O)CC(C)(C)CC1=O (centres undefined),0,-
C=CCn1cn[nH]c1=S,-8.3,0
O=C(NCC1CCCO1)c1cc(C(=O)c2ccc(Cl)cc2Cl)c[nH]1 (centres undefined),0,0
O=C1CC(NC2CCN(C(=O)c3cccc(F)c3)CC2)C(=O)N1 (centres undefined),0,0
CN(C)N1C(=O)CC(C)(c2ccc([N+](=O)[O-])cc2)C1=O (centres undefined),0,-
O=[N+]([O-])c1ccc2ccn(C3OCC(O)C(O)C3O)c2c1 (centres undefined),0,-
CC(Sc1ccc(Cl)cc1)C(=O)Nc1ccc2c(c1)OCO2 (centres undefined),0,0
Cc1ccccc1NS(=O)(=O)c1ccc(C(=O)NCC(c2ccco2)N2CCCCC2)cc1 (centres undefined),-6.7,0
O=C(c1cc(Cl)ccc1Cl)N1CCN(c2ccccn2)CC1,0,-
SMILES,KCNQ2 block,KCNQ2 enhance
CN1CCN(NC(=O)c2cc(-c3ccc(Br)s3)nc3ccccc23)CC1,-5.7,0
COc1cccc(-c2nc(NCCN3CCOCC3)c3ccccc3n2)c1O,0,-
Cn1cnnc1SCCC(=O)Nc1ccc(Cl)cc1,0,0
O=C(c1ccccc1)N1CCc2ccccc21,0,-
CCOC(=O)/C(=C/c1ccc(OC(=O)c2ccncc2)cc1)C(C)=O,-5.7,0
O=C(N/N=C/c1cc(Br)ccc1O)c1ccccc1Cl,0,9.07
Cc1nn(C(C)C(=O)NC2CCC(C)CC2)c(=O)c2nn(-c3ccccc3)c(C)c12 (centres undefined),0,0
CCOP(=O)(c1ccccc1)c1nc(-c2ccccc2Cl)oc1N1CCCCC1 (centres undefined),-5.6,0
CCN(CC)c1ccc(C=O)c(OC)c1,0,0
NC(=O)C1CCN(C(=O)c2ccc(OCC(=O)Nc3cccc(C(F)(F)F)c3)cc2)CC1,0,-
Cc1ccccc1CSCC(=O)NNC(=S)NCC1CCCO1 (centres undefined),0,-
CCOCC(=O)Nc1ccc2c(c1)N(S(=O)(=O)c1cccs1)CCC2,0,0
COc1cc(C(C[N+](=O)[O-])c2c(N)n(C)c(=O)n(C)c2=O)ccc1O (centres undefined),0,-
O=C(c1cnn2c(C(F)F)cc(-c3ccccc3)nc12)N1CCc2ccccc2C1,-6.3,0
CC(OC(=O)CCN=C1NS(=O)(=O)c2ccccc21)C(=O)Nc1ccc(F)c(F)c1F (centres undefined),0,-
CCN(CC)c1ccc(S(=O)(=O)N2CCOCC2)cc1NC(=O)CSc1nnc(N)s1,0,0
COc1ccccc1NC(=O)C(C)OC(=O)C1CC(=O)N(c2ccc3c(c2)OCCO3)C1 (centres undefined),0,-
COc1ccc(S(=O)(=O)N2Cc3ccccc3CC2C(=O)Nc2ccc3c(c2)OCO3)cc1 (centres undefined),0,-
CCOc1ccc(C(=O)NCC(=O)Nc2ccc(N3CCOCC3)cc2)cc1OCC,0,0
COc1cc(Cl)ccc1OCc1cc(C(=O)N2C[C@]3(C)C[C@H]2CC(C)(C)C3)no1,0,-
